Bioassay records from PubChem.
Rows were chosen to be rich in hits. Some 6.7% of all compounds tested hit in one or more screens of this group.
Pf Dd2 inh: P. falciparum Dd2 growth inhibitors, primary screen, SYBR Green fluorescence, single dose replicates; 72 h; active compounds read low; activity change, % at 10 µM; 94,000 compounds, 2.3% hits; in the data active = activity change below about -80%
Tcruzi prolif: T. cruzi intracellular proliferation inhibitors, primary screen, cell-based, beta-gal Tulahuen parasites, NIH3T3 host, luminescence; 77,000 compounds, 5.9% hits; inhibition, % at 8.34 µM; T. cruzi beta-gal in NIH3T3, GalScreen luminescence, 90 h;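 active = mean inhibition above about 93%, with at least 55% of replicates each passing it, limit read from the data, passing the limit was not always enough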
C diff HTS: C. difficile growth inhibitors, primary screen, HTS; Clostridium difficile clinical isolate growth, OD600, 24 h; active compounds read low; growth activity, negative = inhibition, % at 16 µg/mL (by protocol); 86,000 compounds, 0.25% hits; AID 1259249, 2017;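 active = mean growth activity at or below -80% and every replicate also at or below -80%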
Hits are given with their value; ! = not active in a repeat.

How did COc1ccc(S(=O)(=O)Nc2ccc3c(c2)CC(=O)N([C@H](C)CO)C[C@H](C)[C@H](CN(C)S(=O)(=O)c2ccc(C)cc2)O3)cc1 do in these assays?
Pf Dd2 inh: -86.3; Tcruzi prolif: inactive; C diff HTS: inactive

Results for CO[C@@H]1CN(C)C(=O)c2ccc(NC(=O)c3nc4ccccc4s3)cc2OC[C@@H](C)N(Cc2cccnc2)C[C@H]1C ?
Pf Dd2 inh: -90; Tcruzi prolif: inactive; C diff HTS: inactive

How did Cc1noc(C)c1S(=O)(=O)Nc1ccc2c(c1)C(=O)N([C@H](C)CO)C[C@@H](C)[C@H](CN(C)S(=O)(=O)c1cccs1)OCCCC[C@@H](C)O2 do in these assays?
Pf Dd2 inh: inactive; Tcruzi prolif: inactive

What do the screens show for `CN1[C@@H]2c3ccc(-c4ccc(F)cc4)c(=O)n3C[C@@H]2[C@@H](CO)[C@@H]1C(=O)NCCN1CCCCC1`?
Pf Dd2 inh: inactive; Tcruzi prolif: inactive; C diff HTS: inactive

What do the screens show for `C[C@@H]1CCCCO[C@H](CN(C)Cc2ccc(C(=O)Nc3ccccc3N)cc2)[C@@H](C)CN([C@H](C)CO)C(=O)c2cc(NS(=O)(=O)c3ccccc3)ccc2O1`?
Pf Dd2 inh: -88.9; C diff HTS: inactive

How did C[C@H]1CCCCO[C@@H](CN(C)C(=O)Nc2ccccc2)[C@@H](C)CN([C@@H](C)CO)C(=O)c2cc(NC(=O)C3CCCCC3)ccc2O1 do in these assays?
Pf Dd2 inh: inactive; Tcruzi prolif: inactive; C diff HTS: inactive

What do the screens show for `COc1ccccc1C(=O)Nc1ccc2c(c1)C(=O)N(C)[C@@H]1CC[C@H](CC(=O)NCc3ccc(Cl)c(Cl)c3)O[C@@H]1CO2`?
Pf Dd2 inh: inactive; Tcruzi prolif: inactive; C diff HTS: inactive

What do the screens show for `COc1ccc2c3c([nH]c2c1)[C@H](CO)N(C(=O)C1CCOCC1)CC31CCN(Cc2nccs2)CC1`?
Pf Dd2 inh: -88; C diff HTS: inactive

What do the screens show for `CCC(=O)Nc1ccc2c(c1)OC[C@H](C)N(Cc1ccccn1)C[C@H](C)[C@H](OC)CN(C)C2=O`?
Pf Dd2 inh: -84; Tcruzi prolif: inactive

How did COCC(=O)N1CC2(C1)CN(Cc1ccccc1F)[C@H](CO)c1[nH]c3cc(OC)ccc3c12 do in these assays?
Pf Dd2 inh: -88; C diff HTS: inactive

Results for C[C@@H]1CN([C@H](C)CO)C(=O)c2cccc(NC(=O)CCCCCC(=O)Nc3ccccc3N)c2O[C@@H]1CN(C)S(=O)(=O)c1ccc(Cl)cc1 ?
Pf Dd2 inh: -88; Tcruzi prolif: inactive; C diff HTS: inactive

Results for C[C@H](CO)N1C[C@H](C)[C@H](CN(C)Cc2cncnc2)Oc2cc(C3=CCCCC3)ccc2S1(=O)=O ?
Pf Dd2 inh: inactive; Tcruzi prolif: inactive; C diff HTS: inactive

Results for C[C@@H]1CCCCO[C@H](CN(C)C(=O)Nc2ccc(C(F)(F)F)cc2)[C@H](C)CN([C@@H](C)CO)C(=O)c2cc(NS(=O)(=O)c3ccc(Cl)cc3)ccc2O1 ?
Pf Dd2 inh: inactive; Tcruzi prolif: inactive; C diff HTS: inactive

How did C[C@@H]1CCCCO[C@@H](CN(C)Cc2ccc(C(F)(F)F)cc2)[C@H](C)CN([C@@H](C)CO)C(=O)c2cc(NC(=O)Nc3ccccc3)ccc2O1 do in these assays?
Pf Dd2 inh: inactive; Tcruzi prolif: inactive; C diff HTS: inactive

How did O=C(Nc1ccc(F)cc1)N1CCCCN2[C@H](CO)[C@@H](c3ccc(C#Cc4ccccc4)cc3)[C@@H]2C1 do in these assays?
Pf Dd2 inh: inactive; Tcruzi prolif: inactive; C diff HTS: inactive

What do the screens show for `CCC(=O)N1[C@H](CO)[C@@H](c2ccc(C3=CCCC3)cc2)[C@H]1CNC(=O)CN(C)C`?
Pf Dd2 inh: inactive; Tcruzi prolif: inactive; C diff HTS: inactive

How did C[C@@H]1CN([C@@H](C)CO)C(=O)c2c(c3ccccc3n2C)-c2ccccc2CO[C@H]1CN(C)Cc1ccc2c(c1)OCO2 do in these assays?
Pf Dd2 inh: -83; C diff HTS: inactive

Results for C[C@@H]1CN([C@@H](C)CO)C(=O)c2c(c3ccccc3n2C)-c2ccccc2CO[C@H]1CN(C)Cc1ccc(Cl)c(Cl)c1 ?
Pf Dd2 inh: -91; C diff HTS: inactive

How did COc1ccc(CNC(=O)C[C@H]2C[C@H]3c4cc(NC(=O)NC5CCCC5)ccc4O[C@H]3[C@@H](CO)O2)cc1 do in these assays?
Pf Dd2 inh: inactive; Tcruzi prolif: inactive; C diff HTS: inactive

What do the screens show for `C[C@@H]1CN([C@@H](C)CO)S(=O)(=O)c2ccc(C#CCC3CCCC3)cc2O[C@H]1CN(C)C(=O)CN(C)C`?
Pf Dd2 inh: inactive; Tcruzi prolif: inactive; C diff HTS: inactive

Results for COCC#Cc1cnc2c(c1)C(=O)N([C@H](C)CO)C[C@@H](C)[C@H](CN(C)S(=O)(=O)c1ccccc1)O2 ?
Pf Dd2 inh: inactive; Tcruzi prolif: inactive; C diff HTS: inactive

Results for CCC(=O)N1CC2(C1)CN(C(=O)CN1CCOCC1)[C@H](CO)c1[nH]c3cc(OC)ccc3c12 ?
Pf Dd2 inh: inactive; C diff HTS: inactive

What do the screens show for `COc1ccccc1CNC(=O)C[C@@H]1C[C@@H]2c3cc(NC(=O)Cc4ccncc4)ccc3O[C@@H]2[C@H](CO)O1`?
Pf Dd2 inh: inactive; Tcruzi prolif: inactive; C diff HTS: inactive

What do the screens show for `COc1ccc(CN2CC3(CCN(C(=O)Cc4ccncc4)CC3)c3c([nH]c4cc(OC)ccc34)[C@@H]2CO)cc1`?
Pf Dd2 inh: -86; C diff HTS: inactive

How did CN(C)CC#Cc1ccc([C@H]2[C@H](CO)N3CCCCN(S(=O)(=O)c4ccccc4)C[C@@H]23)cc1 do in these assays?
Pf Dd2 inh: inactive; Tcruzi prolif: inactive; C diff HTS: inactive

How did COc1ccc(S(=O)(=O)Nc2ccc3c(c2)C(=O)N([C@@H](C)CO)C[C@@H](C)[C@@H](CN(C)Cc2ccccc2)OCCCC[C@H](C)O3)cc1 do in these assays?
Pf Dd2 inh: inactive; Tcruzi prolif: inactive; C diff HTS: inactive

How did C[C@@H]1CCCCO[C@H](CN(C)Cc2ccc(C(=O)Nc3ccccc3N)cc2)[C@@H](C)CN([C@H](C)CO)C(=O)c2cc(NS(=O)(=O)c3ccc(F)cc3)ccc2O1 do in these assays?
Pf Dd2 inh: inconclusive; Tcruzi prolif: inactive; C diff HTS: inactive

What do the screens show for `C[C@@H]1CCCCO[C@H](CN(C)Cc2ccc(C(F)(F)F)cc2)[C@H](C)CN([C@H](C)CO)C(=O)c2cc(NC(=O)CCCN(C)C)ccc2O1`?
Pf Dd2 inh: -87.0; Tcruzi prolif: inactive; C diff HTS: inactive

Results for C[C@@H]1CCCCO[C@@H](CN(C)S(=O)(=O)c2ccccc2)[C@H](C)CN([C@H](C)CO)C(=O)c2cc(NC(=O)Cc3ccccc3)ccc2O1 ?
Pf Dd2 inh: inactive

How did OC[C@H]1[C@@H](c2ccc(/C=C/c3ccccc3)cc2)[C@@H]2CN(Cc3ccncc3)CCCCN12 do in these assays?
Pf Dd2 inh: inactive; Tcruzi prolif: inactive; C diff HTS: inactive

Results for COCC(=O)Nc1ccc2c(c1)C(=O)N(C)C[C@@H](OC)[C@H](C)CN(Cc1ccncc1)[C@H](C)CO2 ?
Pf Dd2 inh: inactive; Tcruzi prolif: inactive

What do the screens show for `C[C@H](CO)N1C[C@H](C)[C@@H](CN(C)C(=O)c2ccncc2)OCCCC[C@H](C)Oc2ccc(NS(=O)(=O)c3cn(C)cn3)cc2C1=O`?
Pf Dd2 inh: inactive; Tcruzi prolif: inactive; C diff HTS: inactive

How did C[C@H](CO)N1C[C@H](C)[C@@H](CN(C)C(=O)Nc2ccc(C(F)(F)F)cc2)OCCCC[C@H](C)Oc2ccc(NS(=O)(=O)c3ccc(Cl)cc3)cc2C1=O do in these assays?
Pf Dd2 inh: inactive; Tcruzi prolif: inactive; C diff HTS: inactive
